According to the supplement of paper PMC3414501:
Where a name gives a salt, the structure may show the parent alone.

Key:
[1] = test system: S. cerevisiae SK1 pCDA2-eGFP (USY613), sporulating; test: CDA2-GFP sporulation assay sensitivity score (z-score vs DMSO controls); higher = stronger inhibition of sporulation, active = hit call of the paper;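 also: active if sensitivity score above 5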
[2] = test system: S. cerevisiae AD1-9 (efflux-pump deficient), vegetative growth in YPD; test: growth sensitivity score (doubling time z-score vs DMSO controls); higher = slower growth, strongly negative scores also mark growth inhibition (complete suppression), active = hit call of the paper
Procedure, shortened: (§1)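 Optical density of Saccharomyces cerevisiae cultures in microtiter plates was followed every 15 min for 24 hours after seeding at an OD600 of 0.065. Eight solvent-only wells were run per experiment. Growth sensitivity scores were found by subtracting the solvent-only mean from the compound mean and dividing by the solvent-only standard deviation.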

[3] = test system: S. cerevisiae BY4741 (wild-type), vegetative growth in YPD; test: as above
Procedure, shortened: as §1

[4] = test system: S. cerevisiae NKY1551 his4x/his4B, sporulating; test: HIS4 meiotic recombination assay sensitivity score (z-score vs DMSO controls); higher = stronger inhibition of sporulation/recombination, active = hit call of the paper;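 also: active if sensitivity score above 5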

Row | SMILES | CDA2-GFP sporulation assay sensitivity score [1] | growth sensitivity score [2] | growth sensitivity score [3] | HIS4 meiotic recombination assay sensitivity score [4]
1 | CN(CCOc1ccc(CC2SC(=O)NC2=O)cc1)c1ccccn1 (stereo not drawn) [Rosigltazone hydrochloride] (stock concentration (mM, diluted 1:100): 8.2) | -0.4 (inactive) | 0.66 (inactive) | 2.48 (active) | 
2 | Clc1ccc(CO/N=C(\Cn2ccnc2)c2ccc(Cl)cc2Cl)c(Cl)c1 [Oxiconazole nitrate] (stock concentration (mM, diluted 1:100): 10) | 0.87 (inactive) | 47.9 (active) | 66.3 (active) | 
3 | COc1ccc(-c2oc3c(CC=C(C)C)c(O[C@@H]4O[C@H](CO)[C@@H](O)[C@H](O)[C@H]4O)cc(O)c3c(=O)c2O[C@@H]2O[C@@H](C)[C@H](O)[C@@H](O)[C@H]2O)cc1 [Icariin] (stock concentration (mM, diluted 1:100): 10) | -1.61 (inactive) |  | -1.71 (inactive) | 0.32 (inactive)
4 | CN(CCCN1c2ccccc2CCc2ccccc21)CC(=O)c1ccc(Cl)cc1 [Lofepramine] (stock concentration (mM, diluted 1:100): 10) |  | 51.9 (active) | 3.15 (active) | 3.17 (inactive)
5 | CCOC(=O)OC(C)OC1=C(C(=O)Nc2ccccn2)N(C)S(=O)(=O)c2ccccc21 (stereo not drawn) [Ampiroxicam] (stock concentration (mM, diluted 1:100): 10) | 3.3 (inactive) | -0.54 (inactive) | -0.19 (inactive) | 
6 | CCOC(=O)N1CCC(=C2c3ccc(Cl)cc3CCc3cccnc32)CC1 [Loratadine] (stock concentration (mM, diluted 1:100): 10) | 3.83 (inactive) |  | 335 (active) | -1.19 (inactive)
7 | CCCN[C@H]1CCc2nc(N)sc2C1 [Pramipexole hydrochloride] (stock concentration (mM, diluted 1:100): 7.1) | -0.08 (inactive) | -2.17 | -0.39 (inactive) | 
8 | NC(=O)N1c2ccccc2CC(=O)c2ccccc21 [Trileptal] (stock concentration (mM, diluted 1:100): 10) |  | 1.04 (inactive) | 1.24 (inactive) | -2.89 (inactive)
9 | CN(Cc1cnc2nc(N)nc(N)c2n1)c1ccc(C(=O)N[C@@H](CCC(=O)O)C(=O)O)cc1 [Methotrexate] (stock concentration (mM, diluted 1:100): 14.6) | -2.22 (inactive) | -2.15 | -0.16 (inactive) | 
10 | CC[C@H](C)C(=O)O[C@H]1CCC=C2C=C[C@H](C)[C@H](CC[C@@H]3C[C@@H](O)CC(=O)O3)[C@H]21 [Mevastatin] (stock concentration (mM, diluted 1:100): 10) | 0.51 (inactive) | 130 (active) | 2.89 (active) | 
11 | COCc1c(C(C)C)nc(C(C)C)c(/C=C/[C@@H](O)C[C@@H](O)CC(=O)O)c1-c1ccc(F)cc1 [Cerivastatin] (stock concentration (mM, diluted 1:100): 10) | 0.79 (inactive) |  | 28.6 (active) | 0.17 (inactive)
12 | CCc1oc2ccccc2c1C(=O)c1cc(Br)c(O)c(Br)c1 [Benzbromarone] (stock concentration (mM, diluted 1:100): 10) | 13.7 (active) |  | 72.3 (active) | -1.58 (inactive)
13 | O=C(O)CCNC(=O)c1ccc(/N=N/c2ccc(O)c(C(=O)O)c2)cc1 [Balsalazide] (stock concentration (mM, diluted 1:100): 10) | 1.1 (inactive) | -1.86 (inactive) | -1.09 (inactive) | 
14 | O=C(O)c1cc(/N=N/c2ccc(S(=O)(=O)Nc3ccccn3)cc2)ccc1O [Sulfasalazine] (stock concentration (mM, diluted 1:100): 10) | 2.13 (inactive) | -2.95 | -2.26 | 
15 | CCCCc1oc2ccccc2c1C(=O)c1cc(I)c(OCCN(CC)CC)c(I)c1 [Amiodarone hydrochloride] (stock concentration (mM, diluted 1:100): 9.5) | 7.12 (inactive) |  | 126 (active) | -0.63 (inactive)
16 | Cc1cccc(CCN2CCC(C(=O)c3ccc(NS(C)(=O)=O)cc3)CC2)n1 (stock concentration (mM, diluted 1:100): 9.9) | -0.99 (inactive) |  | -0.44 (inactive) | -3.32 (inactive)
